Screening results: PubChem, several laboratories
Compounds with a hit are over-represented: about 1.6% of the library has one in this group of screens.
SIRT5 inh: blocks human SIRT5 desuccinylation of peptide; AID 652115; Q9NXA8; Purified SirT5, succinyl-peptide AMC, trypsin-coupled fluorescence; inhibition, % at 15 µM; hit rate 1.1% among 330,000; in the data active means inhibition above about 15%
Target sequence (Q9NXA8 whole entry, looked up): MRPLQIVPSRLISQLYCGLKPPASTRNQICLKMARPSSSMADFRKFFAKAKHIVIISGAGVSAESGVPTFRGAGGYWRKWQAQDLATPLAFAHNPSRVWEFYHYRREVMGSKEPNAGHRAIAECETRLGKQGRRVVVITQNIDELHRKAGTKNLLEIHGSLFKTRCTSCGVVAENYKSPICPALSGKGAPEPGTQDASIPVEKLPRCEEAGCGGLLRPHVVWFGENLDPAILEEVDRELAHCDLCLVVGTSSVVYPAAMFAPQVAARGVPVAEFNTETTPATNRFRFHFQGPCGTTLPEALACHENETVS
NSD2 HMT inh: blocks human histone methyltransferase NSD2; inhibition, % at 12.5 µM; NSD2 peptide methylation, AlphaScreen, 120 min; hit rate 0.54% among 310,000; O96028; AID 743445; in the data active means inhibition above about 50%
UBC9 SUMO inh: blocks human SUMOylation mediated by UBC9. HTRF SUMOylation assay, SAE1/SAE2 + UBC9, in vitro. inhibition, % at 35 µM. hit rate 0.36% among 290,000; in the data active means inhibition above about 50%, passing the limit was not always enough
Casp6 inh: caspase-6 (human) enzyme inhibition. AID 686996. hit rate 0.53% among 350,000. P55212. purified caspase-6, Z-VEID-R110 cleavage fluorescence. inhibition, % at 12.5 µM;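 active means mean inhibition across replicates at least about 35%, with every replicate also reaching that limit, limit read from the data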;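 further: 0% = median of neutral control wells and 100% = no fluorescence left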
Target sequence (P55212 24-179 limits assumed): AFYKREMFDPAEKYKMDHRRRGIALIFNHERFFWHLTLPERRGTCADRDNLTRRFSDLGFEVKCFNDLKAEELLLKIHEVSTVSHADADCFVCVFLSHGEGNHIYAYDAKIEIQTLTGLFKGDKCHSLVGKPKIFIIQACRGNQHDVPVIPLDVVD
Target sequence (P55212 194-293 limits assumed): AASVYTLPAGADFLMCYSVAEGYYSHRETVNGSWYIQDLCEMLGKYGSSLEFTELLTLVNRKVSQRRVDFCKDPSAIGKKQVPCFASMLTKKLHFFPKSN
AlphaScreen art: counter-screen for NSD2 inhibitors: AlphaScreen artifacts | shares compounds with NSD2 HMT inh | AlphaScreen artifact counterscreen, preloaded methylated H4 peptide | AC35, µM (titrated, usually from 10 µM), for the others: at the highest dose activity change, negative = signal loss | hit rate 9.4% among 1,500; call rule not given here
* = called active by the depositor; ? = inconclusive; / = no result given.

SMILES	SIRT5 inh	NSD2 HMT inh	UBC9 SUMO inh	Casp6 inh	AlphaScreen art
CCN(CC)C(=O)COc1ccc2oc(C)c(C(=O)OC(C)C)c2c1	/	114*	-8	/	-3%
COc1cccc(S(=O)(=O)N(C)C[C@@H]2Oc3cc(C#CCC(C)C)ccc3S(=O)(=O)N([C@@H](C)CO)C[C@@H]2C)c1	-5	/	/	-1	/
O=C1Nc2c(Cl)cccc2C1=O	/	126*	/	37*	4%
COc1ccc(C[C@H]2CCn3cc(nn3)COC[C@H](Cc3ccccc3)NC2=O)cc1	2	/	/	4	/
O=C(N/N=C/c1cccc([N+](=O)[O-])c1)c1cc(-c2ccc3c4c(cccc24)CC3)n[nH]1	-4	1	34	-1	/
Cc1ccc(NC(=O)CN2C(=O)NC(Cc3c[nH]c4ccccc34)C2=O)c(Br)c1 (stereo unspecified)	/	5	/	/	/
C/C(=C\C(=O)c1cccnc1)Nc1ccc(O)cc1	/	78*	?	/	-4%
Cc1cccc(S(=O)(=O)N2CC[C@@H]3[C@H](CO)Nc4ccc(C5=CCCCC5)cc4[C@@H]32)c1	4	/	/	0	/
Cn1c(=O)c(C(=O)CN2CCN(S(=O)(=O)c3ccccc3)CC2)c(N)n(Cc2ccccc2)c1=O	/	0	-2	/	/
CS(=O)(=O)C1=NSC2=NC(=O)/C(=C\c3cccn3-c3ccccc3Cl)C(=N)N21	5	30	38	41*	/
COc1cccc(/C=C2\N=C(SC)SC2=O)c1OC	/	99*	-7	/	1%
COC(=O)c1ccccc1NC1=C/C(=N\S(=O)(=O)c2cccs2)c2ccccc2C1=O	/	10	58	1	/
COc1ccc(C(=O)Nn2c(SCC(=O)c3ccc(Cl)cc3)nc3ccccc3c2=O)cc1	/	116*	-10	/	-4%
Fc1ccc(CNc2nc(-c3cccnc3)nc3ccccc23)cc1	15	118*	7	-5	1%
Cn1c(=O)[nH]c2nnc(-c3ccc(Cl)c(Cl)c3)nc2c1=O	/	107*	-15	-4	-2%
Cc1cc(C)nc(NS(=O)(=O)c2ccc(NC(=O)c3ccccc3Br)cc2)n1	-5	65*	/	23	1%
O=C1C(=O)c2cccnc2-c2ncccc21	5	145*	/	61*	-3%
CC(=O)Nc1ccc(S(=O)(=O)NCCSCc2ccc(Cl)cc2Cl)cc1	/	50*	-15	/	0%
COc1cccc(S(=O)(=O)N(C)C[C@@H]2Oc3cc(C4=CCCC4)ccc3S(=O)(=O)N([C@H](C)CO)C[C@@H]2C)c1	-6	/	/	1	/
COc1ccc2c(c1)Cc1sc(NC(=O)c3ccco3)nc1-2	/	26	78	/	/
Cn1cnc(S(=O)(=O)N[C@@H]2C=C[C@@H](CC(=O)N3CCN(c4ccccc4)CC3)O[C@@H]2CO)c1	2	/	/	-2	/
COc1cccc(-c2cnc3c(c2)C(=O)N([C@H](C)CO)C[C@@H](C)[C@@H](CN(C)Cc2ccc(F)cc2)O3)c1	-5	/	/	0	/
Fc1ccc(N2CCN(c3ccc4c(C(F)(F)F)cc(C(F)(F)F)nc4n3)CC2)cc1	/	121*	-21	/	-2%
Oc1ccccc1N=Nc1ccccc1O	3	21	-7	2	/
CCOC(=O)C1=C(C)N=c2s/c(=C/c3cccc([N+](=O)[O-])c3O)c(=O)n2C1c1ccccc1 (stereo unspecified)	12	63*	22	17	8.7µM*
SMILES	SIRT5 inh	NSD2 HMT inh	UBC9 SUMO inh	Casp6 inh	AlphaScreen art
Cc1ccc(-c2ccc([C@H]3[C@@H](CO)N4C(=O)CN(C(=O)c5cccnc5)C[C@H]34)cc2)cc1	4	/	/	-2	/
COc1cccc(CN2C(=O)C(C)N(C(=O)c3c(F)cccc3F)c3ccccc32)c1 (stereo unspecified)	-6	104*	1	-3	-8%
O=C1/C(=C/c2ccc(O)c(O)c2)SC(=S)N1Nc1ccccc1	/	88*	34	/	2.4µM*
COc1ccc(/C=C2\N=C(C(C)(C)C)OC2=O)c(OC)c1	-6	91*	3	-3	-1%
C[C@@H]1CN([C@H](C)CO)C(=O)c2cccc(NS(=O)(=O)c3cccs3)c2O[C@@H]1CN(C)Cc1ccncc1	0	/	/	-2	/
Cc1noc(C)c1NC(=O)NCC[C@@H]1CC[C@H](NC(=O)Nc2cccc(F)c2)[C@@H](CO)O1	-1	/	/	-2	/
Cc1cc(C)n(-c2nc(NCC(C)O)c3c4c(sc3n2)COC(C)(C)C4)n1 (stereo unspecified)	/	81*	2	/	-7%
CC(C)C#Cc1cnc2c(c1)C(=O)N([C@@H](C)CO)C[C@H](C)[C@@H](CN(C)C(=O)c1cccc(F)c1)O2	3	/	/	-2	/
Cn1cccc1CC(=O)NN=C/C=C\c1ccco1	/	22	/	/	/
Nc1ncc(-c2ccccc2)n1CC1CCCO1 (stereo unspecified)	/	123*	-9	/	-6%
C[C@@H]1CN([C@@H](C)CO)C(=O)c2cc(C#CC3(O)CCCC3)cnc2O[C@H]1CN(C)C(=O)C1CCC1	-2	/	/	-2	/
Cc1ccc(S(=O)(=O)Nc2ccc3c(c2)C(=O)N([C@H](C)CO)C[C@@H](C)[C@@H](CN(C)S(=O)(=O)c2ccc(F)cc2)OCCCC[C@H](C)O3)cc1	13	/	/	2	/
COc1ccc(OC)c(NC(=O)COC(=O)c2cc3c(s2)CCC3)c1	2	2	40	34	/
C[C@H](CO)N1C[C@H](C)[C@@H](CN(C)S(C)(=O)=O)Oc2ccc(NC(=O)NC3CCCCC3)cc2CC1=O	1	/	/	-4	/
C/C(C/C(C)=C1/SC(=S)NC1=O)=C1\SC(=S)NC1=O	49*	132*	36	/	-15%
CC(O)CNCCCOc1cccc(Oc2ccccc2)c1 (stereo unspecified)	-2	3	16	0	/
O=c1[nH]c(=O)n(C2OC(CO)C(O)C2O)cc1F (stereo unspecified)	/	-1	/	/	/
O=S(=O)(N[C@@H]1CCCN(Cc2ccc(OCCO)cc2)C1)c1ccccc1	/	/	/	0	/
COc1ccc(-c2nnc(SCC(=O)c3ccc(O)cc3O)o2)cc1	0	81*	-12	4	-3%
Cc1ccc(S(=O)(=O)N(C)C[C@H]2Oc3c(NC(=O)Nc4c(C)noc4C)cccc3C(=O)N([C@H](C)CO)C[C@@H]2C)cc1	-4	/	/	/	/
COc1ccc(CN(C)C[C@@H]2Oc3ccc(NC(=O)Cc4cn(C)c5ccccc45)cc3C(=O)N([C@@H](C)CO)C[C@@H]2C)cc1	6	/	/	0	/
O=C(CN1CCOCC1)NCCNC(=O)CN1CCOCC1	/	60*	20	/	-4%
CC1=NOC(=O)/C1=C\c1ccc(-c2ccc(Br)cc2)o1	-2	69*	31	1	0%
CC(C)=CCC1=C(OCC(=O)O)C(=O)c2ccccc2C1=O	1	127*	94	/	-2%
C[C@@H]1CN([C@H](C)CO)S(=O)(=O)c2ccc(C3=CCCC3)cc2O[C@H]1CN(C)Cc1ccccc1	14	/	/	1	/
O=C(C[C@@H]1C[C@@H]2c3cc(NS(=O)(=O)c4ccccc4)ccc3O[C@@H]2[C@H](CO)O1)NC1CCCC1	-6	/	/	2	/
